Reference: PubChem BioAssay AID1159580 (chemical genetic matrix, 2015)
Out of some 5,500 compounds screened, about 2,000 (36%) were called active. About 18% were inconclusive and are not listed. Cut-off read from the data, not from the text of the source: active = normalized growth mostly below about 0.91 (no sharp cut-off); inconclusive = no clear call, values can overlap the other calls; inactive = mostly above about 0.92. The list shows a part of the results.

Assay: chemical genetic growth profiling, strain panel (AID 1159580);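 note: tested at 20 µM; growth read once vehicle control cultures reached saturation at 30 °C; 1 = growth at the plate median or of vehicle wells; lower values mean less growth of the strain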
Conditions: growth OD

Measured: normalized growth

O=C(O)/C=C/C=C/c1ccccc1
active: S. cerevisiae deletion strains, locus YJR066W, strain TOR1, active compounds read low 0.162 | S. cerevisiae deletion strains, locus YKL009W, strain mrt4, active compounds read low 0.784 | S. cerevisiae deletion strains, locus YKL068W, active compounds read low 0.854 | S. cerevisiae deletion strains, locus YKL085W, strain MDH1 (second series), active compounds read low 0.773 | S. cerevisiae deletion strains, locus YKL085W, strain MDH1, active compounds read low 0.773 | S. cerevisiae deletion strains, locus YKL160W, strain elf1, active compounds read low 0.831 | S. cerevisiae deletion strains, locus YKR001C, strain vps1, active compounds read low 0.792 | S. cerevisiae deletion strains, locus YKR026C, strain gcn3, active compounds read low 0.808 | S. cerevisiae deletion strains, locus YKR091W, strain srl3, active compounds read low 0.83 | S. cerevisiae deletion strains, locus YLL001W, strain dnm1, active compounds read low 0.782 | S. cerevisiae deletion strains, locus YLL026W, active compounds read low 0.831 | S. cerevisiae deletion strains, locus YLL041C, strain sdh2, active compounds read low 0.829 | S. cerevisiae deletion strains, locus YLR027C, strain aat2, active compounds read low 0.827 | S. cerevisiae deletion strains, locus YLR113W, strain HOG1, active compounds read low 0.26 | S. cerevisiae deletion strains, locus YLR221C, strain rsa3, active compounds read low 0.778 | S. cerevisiae deletion strains, locus YLR258W, strain gsy2, active compounds read low 0.817 | S. cerevisiae deletion strains, locus YLR262C, strain YPT6 (second series), active compounds read low 0.518 | S. cerevisiae deletion strains, locus YLR320W, strain mms22, active compounds read low 0.771 | S. cerevisiae deletion strains, locus YLR342W, strain FKS1, active compounds read low 0.812 | S. cerevisiae deletion strains, locus YLR357W, strain rsc2, active compounds read low 0.732 | S. cerevisiae deletion strains, locus YLR370C, strain arc18, active compounds read low 0.813 | S. cerevisiae deletion strains, locus YLR384C, strain iki3, active compounds read low 0.827 | S. cerevisiae deletion strains, locus YML120C, strain ndi1, active compounds read low 0.822 | S. cerevisiae deletion strains, locus YML124C, strain tub3, active compounds read low 0.917 | S. cerevisiae deletion strains, locus YMR058W, strain fet3, active compounds read low 0.793 | S. cerevisiae deletion strains, locus YMR078C, strain ctf18, active compounds read low 0.9 | S. cerevisiae deletion strains, locus YMR125W, strain sto1, active compounds read low 0.857 | S. cerevisiae deletion strains, locus YMR129W, active compounds read low 0.824 | S. cerevisiae deletion strains, locus YMR205C, strain PFK2, active compounds read low 0.826 | S. cerevisiae deletion strains, locus YMR231W, strain pep5, active compounds read low 0.835 | S. cerevisiae deletion strains, locus YNL071W, strain lat1, active compounds read low 0.775 | S. cerevisiae deletion strains, locus YNL183C, strain NPR1, active compounds read low 0.168 | S. cerevisiae deletion strains, locus YNL209W, strain ssb2, active compounds read low 0.863 | S. cerevisiae deletion strains, locus YNL248C, strain rpa49, active compounds read low 0.832 | S. cerevisiae deletion strains, locus YNL250W, strain rad50, active compounds read low 0.823 | S. cerevisiae deletion strains, locus YNL271C, strain bni1, active compounds read low 0.772 | S. cerevisiae deletion strains, locus YNL298W, strain CLA4, active compounds read low 0.692 | S. cerevisiae deletion strains, locus YNL322C, strain KRE1 (second series), active compounds read low 0.746 | S. cerevisiae deletion strains, locus YNR049C, strain mso1, active compounds read low 0.771 | S. cerevisiae deletion strains, locus YOL147C, strain pex11, active compounds read low 0.927 | S. cerevisiae deletion strains, locus YOR001W, strain rrp6, active compounds read low 0.794 | S. cerevisiae deletion strains, locus YOR070C, strain gyp1, active compounds read low 0.831 | S. cerevisiae deletion strains, locus YOR080W, strain dia2, active compounds read low 0.835 | S. cerevisiae deletion strains, locus YOR083W, strain WHI5, active compounds read low 0.808 | S. cerevisiae deletion strains, locus YOR106W, strain vam3, active compounds read low 0.793 | S. cerevisiae deletion strains, locus YOR144C, strain elg1, active compounds read low 0.926 | S. cerevisiae deletion strains, locus YOR231W, strain MKK1, active compounds read low 0.27 | S. cerevisiae deletion strains, locus YOR265W, strain rbl2, active compounds read low 0.836 | S. cerevisiae deletion strains, locus YOR270C, strain vph1, active compounds read low 0.687 | S. cerevisiae deletion strains, locus YOR290C, strain snf2, active compounds read low 0.737 | S. cerevisiae deletion strains, locus YPL051W, strain arl3, active compounds read low 0.83 | S. cerevisiae deletion strains, locus YPL078C, strain atp4, active compounds read low 0.771 | S. cerevisiae deletion strains, locus YPL106C, strain sse1, active compounds read low 0.821 | S. cerevisiae deletion strains, locus YPL240C, strain hsp82, active compounds read low 0.806 | S. cerevisiae deletion strains, locus YPL256C, strain CLN2, active compounds read low 0.226 | S. cerevisiae deletion strains, locus YPR119W, strain clb2, active compounds read low 0.922 | S. cerevisiae deletion strains, locus YPR141C, strain kar3, active compounds read low 0.877 | S. cerevisiae deletion strains, locus YPR163C, strain tif3, active compounds read low 0.908
inactive: S. cerevisiae deletion strains, locus YLR039C, strain RIC1, active compounds read low 0.832 | S. cerevisiae deletion strains, locus YLR058C, strain SHM2, active compounds read low 0.98 | S. cerevisiae deletion strains, locus YLR102C, strain apc9, active compounds read low 0.932 | S. cerevisiae deletion strains, locus YLR262C, strain YPT6, active compounds read low 0.886 | S. cerevisiae deletion strains, locus YLR268W, strain sec22, active compounds read low 0.887 | S. cerevisiae deletion strains, locus YLR330W, strain CHS5, active compounds read low 0.952 | S. cerevisiae deletion strains, locus YLR342W, strain FKS1 (second series), active compounds read low 0.882 | S. cerevisiae deletion strains, locus YLR371W, strain rom2, active compounds read low 0.913 | S. cerevisiae deletion strains, locus YLR418C, strain cdc73, active compounds read low 0.859 | S. cerevisiae deletion strains, locus YML016C, strain PPZ1, active compounds read low 0.994 | S. cerevisiae deletion strains, locus YML032C, strain rad52, active compounds read low 0.908 | S. cerevisiae deletion strains, locus YMR223W, strain ubp8, active compounds read low 0.934 | S. cerevisiae deletion strains, locus YMR307W, strain GAS1, active compounds read low 0.924 | S. cerevisiae deletion strains, locus YNL067W, strain RPL9B, active compounds read low 0.954 | S. cerevisiae deletion strains, locus YNL153C, strain GIM3, active compounds read low 0.952 | S. cerevisiae deletion strains, locus YNL233W, strain BNI4, active compounds read low 0.949 | S. cerevisiae deletion strains, locus YNL307C, strain MCK1, active compounds read low 0.93 | S. cerevisiae deletion strains, locus YNL322C, strain KRE1, active compounds read low 0.985 | S. cerevisiae deletion strains, locus YNR052C, strain pop2, active compounds read low 0.925 | S. cerevisiae deletion strains, locus YOL006C, strain TOP1, active compounds read low 1.11 | S. cerevisiae deletion strains, locus YOL012C, strain htz1 1.04 | S. cerevisiae deletion strains, locus YOR061W, strain CKA2, active compounds read low 0.973 | S. cerevisiae deletion strains, locus YOR069W, strain VPS5, active compounds read low 0.974 | S. cerevisiae deletion strains, locus YOR136W, strain idh2, active compounds read low 0.938 | S. cerevisiae deletion strains, locus YOR184W, strain ser1, active compounds read low 0.928 | S. cerevisiae deletion strains, locus YOR316C, strain cot1, active compounds read low 0.932 | S. cerevisiae deletion strains, locus YPL055C, strain LGE1, active compounds read low 0.965 | S. cerevisiae deletion strains, locus YPR167C, strain met16, active compounds read low 0.926 | S. cerevisiae deletion strains, strain wtn01, active compounds read low 0.926 | S. cerevisiae strains, strain wild type, active compounds read low 0.976
